Most compounds without a hit are left out; they make up all but 3.9% or so of the library.
CCHF vOTU inh = CCHFV vOTU protease inhibition; Pep-AMC fluorescence; inhibition, % at 11.5 µM; 370,000 compounds, 0.55% hits; AID 651958; in the data active = inhibition above about 30%; also: 0% = vehicle wells with enzyme and 100% = no enzyme wells
3CLpro inhibitor = SARS-CoV 3CLpro protease inhibition | P0C6X7 | recombinant SARS-CoV 3CLpro, quenched FRET peptide cleavage | inhibition, % at 6 µM | 290,000 compounds, 0.14% hits; in the data active = inhibition above about 12%
Bead autofluor = flagged as autofluorescent in microsphere protease counterscreen; compound autofluorescence counterscreen, microsphere flow cytometry; active compounds read high; fluorescence intensity (no concentration beside the values); 360,000 compounds, 3.1% hits; in the data active = fluorescence intensity above about 16000; inconclusive = no clear call, values can overlap the other calls
BoNT A protease = BoNT A light chain protease inhibition; multiplex microsphere protease substrate cleavage, flow cytometry; inhibition, % at 10 µM; 360,000 compounds, 0.17% hits; also: plate controls were buffer without enzyme for full effect and enzyme alone for no effect
BoNT-F LC inh = BoNT F light chain protease inhibition. Multiplex microsphere protease cleavage assay, flow cytometry. 360,000 compounds, 0.22% hits. inhibition, % at 10 µM; in the data active = inhibition above about 35%, passing the limit was not always enough; inconclusive = no clear call, values can overlap the other calls; also: plate controls were buffer without enzyme for full effect and enzyme alone for no effect
Anthrax LF inh2 = blocks Bacillus anthracis lethal factor protease | multiplex microsphere protease cleavage assay, LF | inhibition, % at 10 µM | 360,000 compounds, 0.12% hits | AID 588501; also: plate controls were buffer without enzyme for full effect and enzyme alone for no effect
* marks the source's active call; other numbers are inactive results. Rule as the data show it, unless noted: active = inhibition above about 30%; inconclusive = no clear call, values can overlap the other calls; inactive = below that.

Screening COC(=O)[C@]12CCCCC=C1N(Cc1ccc(OC)cc1)C(=O)[C@@H]2CC(=O)NCc1cccc(C(F)(F)F)c1 returned CCHF vOTU inh 14.
Screening Brc1cnc(N2CCCC2)nc1N1CCOCC1 returned CCHF vOTU inh -7, 3CLpro inhibitor 0, Bead autofluor 21599*, BoNT A protease inconclusive, BoNT-F LC inh 0 and Anthrax LF inh2 0.
COc1cccc(CNn2cnnc2)c1OCc1ccccc1F was read as CCHF vOTU inh -3, 3CLpro inhibitor -3, Bead autofluor 20043*, BoNT A protease inconclusive, BoNT-F LC inh 14 and Anthrax LF inh2 -4.
Screening CCN(CCCNC(=O)CC(C(=O)N1CCc2ccccc21)n1ccnc1)c1ccccc1 (stereo unspecified) returned CCHF vOTU inh 13, 3CLpro inhibitor -4, Bead autofluor 18267*, BoNT A protease 6, BoNT-F LC inh 5 and Anthrax LF inh2 -12.
For CCOC(=O)C1=C(C)NC(=O)C(C(N)=O)C12CCCC2 (stereo unspecified) the results were CCHF vOTU inh 3, 3CLpro inhibitor 3, Bead autofluor 23702*, BoNT A protease inconclusive, BoNT-F LC inh -4 and Anthrax LF inh2 -3.
CCOC(=O)C(=N/O)/C(C)=N/NC(C)=O was read as CCHF vOTU inh 2, 3CLpro inhibitor 5, Bead autofluor 4605, BoNT A protease 4, BoNT-F LC inh 46* and Anthrax LF inh2 -5.
`CCOCC(=O)Nc1cc(-c2cn3cccnc3n2)ccc1C` gave 3CLpro inhibitor 1, Bead autofluor 22267*, BoNT A protease inconclusive, BoNT-F LC inh -6 and Anthrax LF inh2 -2.
`COc1ccc(-n2c(SCC(=O)N3CCOCC3)nnc2C(C)N2CCCCC2)cc1` (stereo unspecified) gave 3CLpro inhibitor 0.
`OCC1SC(O)C(O)C(O)C1O` (stereo unspecified) gave CCHF vOTU inh -7.
`CCS(CC)=NS(=O)(=O)c1ccc(NC(C)=O)cc1` gave CCHF vOTU inh 8, 3CLpro inhibitor 1, Bead autofluor 4549, BoNT A protease 2, BoNT-F LC inh 37* and Anthrax LF inh2 1.
O=C(CCCn1c(=S)[nH]c2ccc(Br)cc2c1=O)N1CCN(c2ccccn2)CC1 was read as CCHF vOTU inh 2, 3CLpro inhibitor 0, Bead autofluor 16819*, BoNT A protease -2, BoNT-F LC inh -6 and Anthrax LF inh2 -7.
For COc1cc(-c2c(C(=O)c3ccccc3)[nH]c(N)c2C(=O)NCCc2c[nH]c3ccccc23)ccc1F the results were CCHF vOTU inh -3.
`CCOc1c(Cl)cc(C(=O)Nc2ccccc2C(=O)O)cc1Cl` gave CCHF vOTU inh -1, 3CLpro inhibitor 6, Bead autofluor 19009*, BoNT A protease inconclusive, BoNT-F LC inh 2 and Anthrax LF inh2 -3.
Screening COc1ccc(OCc2cccc(C(=O)Nc3cc(C)on3)c2)cc1 returned CCHF vOTU inh 1, 3CLpro inhibitor 6, Bead autofluor 22339*, BoNT A protease 1, BoNT-F LC inh 2 and Anthrax LF inh2 -1.
For Cc1cccc2cc(-c3ccccc3)c(-c3ccccc3)c[n+]12 the results were CCHF vOTU inh -3, 3CLpro inhibitor -2, Bead autofluor 5605, BoNT A protease 38*, BoNT-F LC inh -46 and Anthrax LF inh2 8.
Screening Cn1cccc1Cc1nnc(SCC(=O)NCC2CCCO2)n1CCc1ccccc1 (stereo unspecified) returned CCHF vOTU inh -4, 3CLpro inhibitor 3, Bead autofluor 22577*, BoNT A protease inconclusive, BoNT-F LC inh 2 and Anthrax LF inh2 -8.
`Cc1cc(C)c(C#N)c(Nc2ccccc2)n1` gave CCHF vOTU inh -3, 3CLpro inhibitor 1, Bead autofluor 21778*, BoNT A protease -4, BoNT-F LC inh -6 and Anthrax LF inh2 0.
`CC1=C(c2ccccc2)C(=O)C(C)(C)CC1=O` gave CCHF vOTU inh -6.

From PubChem
